The values that follow come from the supplement of paper PMC7156485.
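Also: TDF denotes transformed human dermal fibroblasts of mesenchymal origin.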

The first assay concerns HCC1569. In words: cell number relative to DMSO (% of DMSO); higher = more cells (less growth inhibition / toxicity). As to conditions: concentration: 10 µM; 24 h. An outline of the steps: (§1)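 Cell number or H1.0 nuclear intensity appears as percent of the plate control, based on the median of replicates. Measurements came from HCC1569 and TDF cells exposed in triplicate to compounds at 10 µM for 24 h at 37 °C, then imaged in six fields per well at ×10. Positional effects were smoothed out of HCC1569 values.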
With `Cc1nc(-c2ccc(-c3ccc(C(=O)N4CCc5cc6c(cc54)C4(CCN(C)CC4)CO6)cc3)c(C)c2)no1.Cl`, the cell number was 70.1.

`CNCC(O)c1ccc(O)cc1` (racemic) returned a cell number of 108.

Turning to `CCC1C(C)=NN=C(c2ccc(OC)c(OC)c2)c2cc(OC)c(OC)cc21` (centres undefined), the cell number came to 93.8.

The compound `CCCCCC=CCC=CCC=CCC=CCCCC(=O)NCC(=O)O` [N-arachidonylglycine] gave a cell number of 101.

With `CC=C1CN2CCC34C(=C(CC=O)C1CC23)Nc1ccccc14` (centres undefined) [Norfluorocurarine], the cell number came out at 100.

`C[N+]1(C)C2CCC1CC(OC(=O)c1c[nH]c3ccccc13)C2.[I-]` (centres undefined) [3-Tropanylindole-3-carboxylate methiodide] yielded a cell number of 100.

Compound `COc1ccc(CCN2CCC(Nc3nc4ccccc4n3Cc3ccc(F)cc3)CC2)cc1` [Astemizole] showed a cell number of 88.6.

For the compound `CC(C)C1C(=O)OC2CCN3CC=C(COC(=O)C(C)(O)C1(C)O)C23` (centres undefined) [Trichodesmine], the cell number turned out to be 99.6.

Take `Cl.N[C@@H](CCl)C(=O)O` [beta-Chloro-L-alanine hydrochloride]: the cell number came out at 101.

`CC(=O)C1CCC2C3CCC4CC(O)CCC4(C)C3C(=O)CC12C` (stereo not drawn) [5alpha-Pregnan-3alpha-ol-11,20-dione] showed a cell number of 107.

With `C#C[C@]1(O)CC[C@H]2[C@@H]3CC[C@H]4Cc5nc6nc7ccccc7n6cc5C[C@]4(C)[C@H]3CC[C@@]21C`, the cell number came to 74.8.

The compound `NC(=O)c1cc(N2CC2)c([N+](=O)[O-])cc1[N+](=O)[O-]` gave a cell number of 96.1.

Compound `COc1ccccc1N1CCNCC1.Cl` [1-(2-Methoxyphenyl)piperazine hydrochloride] registered a cell number of 105.

As to `CCN(CC)C(=O)NC1C=C2c3cccc4[nH]cc(c34)CC2N(C)C1` (stereo not drawn) [S-(-)-Lisuride], the cell number came to 101.

`C#CC1(O)CCC2C3CCC4=CC(=O)CCC4=C3C=CC21CC` (centres undefined) [Gestrinone]: the cell number stood at 99.4.

`CCc1c(C(=O)OC)ncc2[nH]c3cc(OC)c(OC)cc3c12` [Methyl 6,7-dimethoxy-4-ethyl-beta-carboline-3-carboxylate] returned a cell number of 95.8.

`CC[NH+](CC)CC.Nc1ncnc2c1ncn2C1OC2COP([O-])(=S)OC2C1O` (centres undefined) [Rp-cAMPS triethylamine] gave a cell number of 103.

With `CC(C)Oc1cccnc1N(C)C1CCN(Cc2ccccc2)CC1.O=C(O)C=CC(=O)O`, the cell number turned out to be 103.

Turning to `C=CCN1CCC23c4c5ccc(O)c4OC2C(=O)CCC3(O)C1C5` (centres undefined) [Naloxone], the cell number is 98.5.

In turn, `CCN1CC2(OC(=O)c3ccccc3NC(C)=O)CCC(OC)C34C1C(CC23)C1(O)CC(OC)C2CC4C1(O)C2OC` (centres undefined) [Lappaconitine] gave a cell number of 107.

Compound `COC1=CC2C3Cc4ccc(OC)c(O)c4C2(CCN3C)CC1=O` (centres undefined) [Sinomenine] had a cell number of 101.

In turn, `CC1=C2C(=O)C3C(CC=C4CC(O)CCC43C)C2CCC12OC1CC(C)CNC1C2C` (centres undefined) [Jervine] displayed a cell number of 97.9.

`Cn1ncnc1COc1nn2c(-c3c(F)cccc3F)nnc2cc1C1CCC1` displayed a cell number of 102.

In the case of `CC1CCC2(NC1)OC1CC3C4CC=C5CC(O)CCC5(C)C4CCC3(C)C1C2C` (centres undefined) [Solasodine], the cell number turned out to be 102.

For the compound `C[C@]12CC[C@@H](O)C[C@@H]1CC[C@@H]1[C@@H]2CC[C@]2(C)[C@@H](O)CC[C@@H]12` [5alpha-Androstane-3alpha,17beta-diol], the cell number was 103.

The test system of a further assay is TDF. The assay is described as above. As to conditions: concentration: 10 µM; 24 h. In a few lines:
as §1
Compound `OCC1CCCN2CCCCC12` (centres undefined) [Lupinine] displayed a cell number of 104.

`CCN1CC2(COC)CCC(OC)C34C5CC6C(OC)CC7(OCOC7(C(O)C23)C14)C5C6OC` (centres undefined) [Delcorine] came in with a cell number of 105.

Compound `CC(O)C(C)OC(=O)C1CC2c3cccc4c3c(cn4C(C)C)CC2N(C)C1.O=C(O)C=CC(=O)O` (centres undefined) [LY-53,857 maleate] registered a cell number of 107.

Take `O=C(O)c1nn(Cc2ccc(Cl)cc2Cl)c2ccccc12` [Lonidamine]: the cell number was determined as 96.2.

On to `Cl.NCC(O)c1cc(O)c(O)cc1F` (centres undefined) [6-Fluoronorepinephrine hydrochloride], for which the cell number was 111.

Compound `Cl.Cl.Clc1ccc(N2CC3CCC(C2)N3)nn1` showed a cell number of 110.

In turn, `O=C1Nc2ccc3ncsc3c2C1=Cc1cnc[nH]1` [PKR Inhibitor] registered a cell number of 17.

Turning to `BrC1C(Br)C(Br)C(Br)C(Br)C1Br` (centres undefined), the cell number amounted to 106.

`CCCN1CC(CSC)CC2c3cccc4[nH]cc(c34)CC21.CS(=O)(=O)O` (centres undefined) [Pergolide methanesulfonate]: the cell number is 98.2.

For `NC(CCCCCP(=O)(O)O)C(=O)O` (stereo not drawn) [D(-)-2-Amino-7-phosphonoheptanoic acid], the cell number was 95.2.

Take `Cl.Cl.Fc1ccc(C(OCCN2CCN(CCCc3ccccc3)CC2)c2ccc(F)cc2)cc1`: the cell number was found to be 69.8.

For the compound `CN1C2CCC1CC(OC(=O)C(CO)c1ccccc1)C2` (centres undefined) [Hyoscyamine], the cell number was 98.

`Br.CN1C2CC(OC(=O)C(CO)c3ccccc3)CC1C(O)C2` (centres undefined) [Anisodamine] displayed a cell number of 102.

`CC12CCC3C(CCC4CC(O)CCC43C)C1CCC2=O` (centres undefined) [Androsterone]: the cell number worked out at 113.

For `Cc1nc(-c2ccc(-c3ccc(C(=O)N4CCc5cc6c(cc54)C4(CCN(C)CC4)CO6)cc3)c(C)c2)no1.Cl`, the cell number is 94.7.

`CNCC(O)c1ccc(O)cc1` (racemic) registered a cell number of 111.

As for `CCC1C(C)=NN=C(c2ccc(OC)c(OC)c2)c2cc(OC)c(OC)cc21` (centres undefined), the cell number is 103.

Consider `CCCCCC=CCC=CCC=CCC=CCCCC(=O)NCC(=O)O` [N-arachidonylglycine], for which the cell number was 99.4.

As for `CC=C1CN2CCC34C(=C(CC=O)C1CC23)Nc1ccccc14` (centres undefined) [Norfluorocurarine], the cell number was 104.

For the compound `C[N+]1(C)C2CCC1CC(OC(=O)c1c[nH]c3ccccc13)C2.[I-]` (centres undefined) [3-Tropanylindole-3-carboxylate methiodide], the cell number was 106.

In the case of `COc1ccc(CCN2CCC(Nc3nc4ccccc4n3Cc3ccc(F)cc3)CC2)cc1` [Astemizole], the cell number came out at 89.

With `CC(C)C1C(=O)OC2CCN3CC=C(COC(=O)C(C)(O)C1(C)O)C23` (centres undefined) [Trichodesmine], the cell number was determined as 103.

Compound `Cl.N[C@@H](CCl)C(=O)O` [beta-Chloro-L-alanine hydrochloride] gave a cell number of 97.8.

For the compound `CC(=O)C1CCC2C3CCC4CC(O)CCC4(C)C3C(=O)CC12C` (stereo not drawn) [5alpha-Pregnan-3alpha-ol-11,20-dione], the cell number came out at 108.

`C#C[C@]1(O)CC[C@H]2[C@@H]3CC[C@H]4Cc5nc6nc7ccccc7n6cc5C[C@]4(C)[C@H]3CC[C@@]21C` came in with a cell number of 88.1.

Turning to `NC(=O)c1cc(N2CC2)c([N+](=O)[O-])cc1[N+](=O)[O-]`, the cell number was 94.

`COc1ccccc1N1CCNCC1.Cl` [1-(2-Methoxyphenyl)piperazine hydrochloride] gave a cell number of 113.

`CCN(CC)C(=O)NC1C=C2c3cccc4[nH]cc(c34)CC2N(C)C1` (stereo not drawn) [S-(-)-Lisuride] had a cell number of 105.

Turning to `C#CC1(O)CCC2C3CCC4=CC(=O)CCC4=C3C=CC21CC` (centres undefined) [Gestrinone], the cell number is 100.

Regarding `CCc1c(C(=O)OC)ncc2[nH]c3cc(OC)c(OC)cc3c12` [Methyl 6,7-dimethoxy-4-ethyl-beta-carboline-3-carboxylate], the cell number is 99.5.

Consider `CC[NH+](CC)CC.Nc1ncnc2c1ncn2C1OC2COP([O-])(=S)OC2C1O` (centres undefined) [Rp-cAMPS triethylamine], for which the cell number was 113.

The compound `CC(C)Oc1cccnc1N(C)C1CCN(Cc2ccccc2)CC1.O=C(O)C=CC(=O)O` displayed a cell number of 106.

`C=CCN1CCC23c4c5ccc(O)c4OC2C(=O)CCC3(O)C1C5` (centres undefined) [Naloxone]: the cell number is 96.7.

Compound `CCN1CC2(OC(=O)c3ccccc3NC(C)=O)CCC(OC)C34C1C(CC23)C1(O)CC(OC)C2CC4C1(O)C2OC` (centres undefined) [Lappaconitine] yielded a cell number of 103.

In turn, `COC1=CC2C3Cc4ccc(OC)c(O)c4C2(CCN3C)CC1=O` (centres undefined) [Sinomenine] registered a cell number of 95.5.

For the compound `CC1=C2C(=O)C3C(CC=C4CC(O)CCC43C)C2CCC12OC1CC(C)CNC1C2C` (centres undefined) [Jervine], the cell number worked out at 104.

Consider `Cn1ncnc1COc1nn2c(-c3c(F)cccc3F)nnc2cc1C1CCC1`, for which the cell number is 100.

In the case of `CC1CCC2(NC1)OC1CC3C4CC=C5CC(O)CCC5(C)C4CCC3(C)C1C2C` (centres undefined) [Solasodine], the cell number came to 97.4.

With `C[C@]12CC[C@@H](O)C[C@@H]1CC[C@@H]1[C@@H]2CC[C@]2(C)[C@@H](O)CC[C@@H]12` [5alpha-Androstane-3alpha,17beta-diol], the cell number amounted to 104.
